# According to PubChem BioAssay AID588726 (The Scripps Research Institute Molecular Screening Center, 2011):
# In all, about 360,000 compounds went through this assay and about 8,200 (2.3%) were called active. The sample holds actives, similar compounds and a random draw of the others, so the mix is not that of the screen. A number with no mark means an inactive call. Rule as the data show it: active = inhibition above about 27%; inactive = the rest.
# Molecular target: Fructose-bisphosphate aldolase (Mycobacterium tuberculosis (strain ATCC 25618 / H37Rv)) (UniProt P9WQA3)
# Assay: M. tuberculosis aldolase activity blockers – biochemical, fluorescence, strain H37Rv, primary screen (AID 588726);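 also: 0% = vehicle and 100% = reference inhibitor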
# Conditions: purified M. tuberculosis FBA, fluorescence read-out, at 1 µM, hits give high values
# Fructose-bisphosphate aldolase (Mycobacterium tuberculosis (strain ATCC 25618 / H37Rv)), sequence (P9WQA3 whole entry, looked up): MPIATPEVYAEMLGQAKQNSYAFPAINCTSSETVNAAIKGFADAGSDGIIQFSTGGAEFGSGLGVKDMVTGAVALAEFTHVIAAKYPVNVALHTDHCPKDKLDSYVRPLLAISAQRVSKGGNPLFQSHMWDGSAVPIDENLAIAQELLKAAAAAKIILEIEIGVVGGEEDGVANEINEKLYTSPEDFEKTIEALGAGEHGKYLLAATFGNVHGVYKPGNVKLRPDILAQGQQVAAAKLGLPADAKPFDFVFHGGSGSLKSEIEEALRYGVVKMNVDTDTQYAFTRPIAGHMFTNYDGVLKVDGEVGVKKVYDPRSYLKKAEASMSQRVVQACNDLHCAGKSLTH
row,Compound,inhibition
1,COc1ccc(C(=O)NCC2CCCN2S(=O)(=O)c2cccs2)cc1OC (stereo unspecified),2.94%
2,C/C(=N/NC(=O)CN1CCN(S(=O)(=O)c2ccc(Br)cc2)CC1)c1ccncc1,-1.72%
3,CCN(c1ccccc1)S(=O)(=O)c1ccc(NC(=O)C(C)(C)C)cc1,0.11%
4,Cc1cccc(NC(=O)c2cc(S(=O)(=O)N3CCC4(CC3)OCCO4)ccc2F)c1,-0.22%
5,COCCNc1cc(-c2ccccc2)nc2cc(-c3cccc(F)c3)nn12,50.2% (active)
6,CN1C(C(=O)NCc2ccco2)CC2Cn3c(nc4ccccc43)C21 (stereo unspecified),2.79%
7,COc1ccc(-c2ccc(C(=O)NCCN3CCOCC3)c3occc23)c(C)c1,88.1% (active)
8,O=C(CSc1nnc(-c2ccccc2O)o1)NC1CCCCC1,0.67%
9,COc1cccc(N2CCN(c3ccc4nnc(CCC(=O)N5CCN(C)CC5)n4n3)CC2)c1,1.71%
10,Cc1cc(C(=O)OCC(=O)NCc2ccco2)c(C)n1-c1ccccc1,-0.83%
11,CCOC(=O)N1CCN(C(=O)CSc2nc(C)nc3c2c(=O)n(C)c(=O)n3C)CC1,4.39%
12,N#Cc1ccc(OCc2nnc(-c3ccc([N+](=O)[O-])cc3)o2)cc1,0.59%
13,COC(=O)CSc1nc(C)c2ccc(OC)cc2n1,30.8% (active)
14,CCOCCCNC(=O)c1c[nH]c2cc(C)ccc2c1=O,4.52%
15,NC(=O)CCN1CCN(S(=O)(=O)/C=C/c2ccccc2)CC1,1.59%
16,CCOc1c2ccc(C(=O)NCc3ccc4c(c3)OCO4)cc2nn1C,50.2% (active)
17,CCOc1ccc(C2C(C#N)=C(N)N(N(C)C)C3=C2C(=O)CCC3)cc1 (stereo unspecified),-0.23%
18,CN(CCc1ccccn1)S(=O)(=O)c1ccc2c3c(cccc13)C(=O)N2,50.8% (active)
19,COC(=O)[C@@H]1C[C@@]2(O)[C@@H](O)[C@@H](O)[C@@H](O)C[C@H]2N1Cc1ccc(C)s1,-1.21%
20,OC(c1ccc(Cl)c(F)c1)c1ncc(-c2ccccc2Cl)[nH]1 (stereo unspecified),-1.69%
21,Cc1ccc2[nH]c(=O)c(-c3nc4c(C)cccn4c3NCc3ccco3)cc2c1,4.83%
22,O=C(NC1CCCC1)C(c1ccco1)N(C(=O)c1ccco1)c1ccc(F)cc1 (stereo unspecified),-0.27%
23,O=C(NNC(=O)c1ccco1)Nc1ccccc1,-0.74%

row,Compound,inhibition
1,CCOC(=O)c1c(CN2CCOCC2)n(-c2ccccc2)c2ccc(O)cc12,-1.31%
2,Cc1c(NC(=O)C(C)OC(=O)c2ccccc2O)c(=O)n(-c2ccccc2)n1C (stereo unspecified),-3.77%
3,CNc1cncc(-c2ccc(NS(C)(=O)=O)cc2)n1,174% (active)
4,CNc1ccc(SC#N)cc1,2.17%
5,CCN(c1cccc(C)c1)S(=O)(=O)c1ccc(-c2coc(C)n2)cc1,3.59%
6,CCC(C)n1[nH]c(=O)c2c(C)cc(C)nc21 (stereo unspecified),2.95%
7,CC1COC2C(O1)N(S(C)(=O)=O)CCN2S(C)(=O)=O (stereo unspecified),-0.44%
8,CCN1CCCC1Cn1cnc2c([nH]c3cc(OC)ccc32)c1=O (stereo unspecified),1.27%
9,CC(C)=CCc1c(O)c(CC=C(C)C)c2occ(-c3ccc(O)cc3)c(=O)c2c1O,-0.11%
10,O=C(CSc1nnc(-c2ccco2)o1)NCC(=O)c1ccccc1,-1.17%
11,COCCNC(=O)C1CCN(S(=O)(=O)c2ccc3c(c2)OCCO3)CC1,-1.67%
12,CCC(C)NCC(=O)Nc1ccc([N+](=O)[O-])cc1C(=O)Nc1ccccc1F (stereo unspecified),-4.2%
13,CSc1ncnc2c1ncn2CC(=O)C1CCC2C3CCC4=CC(=O)CCC4(C)C3CCC12C (stereo unspecified),-0.85%
14,NS(=O)(=O)c1cc(C(=O)OCC(=O)NNC(=O)c2ccccc2)ccc1Cl,-1.72%
15,CC(C)Cn1c(N)c(C(=O)NCc2cccs2)c2nc3ccccc3nc21,48.5% (active)
16,O=c1[nH]c(-c2ccccc2)c(-c2ccccc2)[nH]1,133% (active)
17,Cc1cc(C(F)(F)F)c(C#N)c(SCC(=O)NC2CC2)n1,1.94%
18,Cn1nc(C(C)(C)C)c([N+](=O)[O-])c1C(N)=O,1.86%
19,C/C(=N/OC(=O)c1ccc(Br)cc1)c1ccc(C)cc1,1.15%
20,O=S(=O)(NCCSc1ccccn1)c1ccc(Cl)cc1,-1.18%
21,C=CCN1CN(S(=O)(=O)c2ccc(OC)cc2)c2nc3ccccc3nc21,6.64%
22,O=C(CNC(=O)OCc1ccccc1)NC1CCCCNC1=O (stereo unspecified),0.55%
23,Cc1nc2nc[nH]n2c(=O)c1C/C=C/c1ccccc1,-4.22%

row,Compound,inhibition
1,c1cc(-c2ccc3[nH]ccc3c2)n2ccnc2c1,81.5% (active)
2,Cc1ccc2nc(-c3ccc(NC(=O)c4cccnc4)cc3)oc2c1,-7.14%
3,COc1ccccc1C(=O)Nc1ccc(OCc2nnc3c4ccccc4c(C)nn23)cc1,1.57%
4,Cc1ccc(-n2c(=O)c(C#N)cc3c(=O)n4ccccc4nc32)cc1C,67% (active)
5,Nc1nc2cc(Cl)ccc2n1N,1.5%
6,Cc1cc(C)c2[nH]c(=O)c(CN(Cc3ccccc3)C(=S)NCCCN(C)C)cc2c1,5.66%
7,Cc1ccc(C2=Nc3c(ccc4ccccc34)C(c3ccncc3)=NN2)cc1,1.27%
8,COc1ccc(C)cc1N(CC(=O)N1CCCC1)S(=O)(=O)c1ccccc1,-1.91%
9,COCc1cc(=O)oc2cc(NS(=O)(=O)c3ccc(C)cc3)ccc12,62.4% (active)
10,O=C1CC2(CCCCC2)Oc2ccc(OCC(=O)N3CCOCC3)cc21,49.5% (active)
11,COCC(C)OC(=O)c1c(N)n(CCCN2CCOCC2)c2nc3ccccc3nc12 (stereo unspecified),104% (active)
12,CCc1ccc(OCC(=O)OCC(=O)c2c(N)n(C)c(=O)n(C)c2=O)cc1,3.53%
13,COc1ccc(NC(=O)N2CCC(Cc3ccccc3)CC2)cc1,53.4% (active)
14,CCOC(=O)c1nn(-c2ccccc2F)c2nc(Nc3ccccc3)cc(=O)n12,-2.45%
15,CC(C)[C@@H](C(=O)O)N(Cc1cccc(CN([C@H](C(=O)O)C(C)C)S(C)(=O)=O)c1)S(C)(=O)=O,5.75%
16,COc1ccc(-c2[nH]ncc2CN(C)Cc2cc(C)[nH]n2)c(F)c1,-3.53%
17,CC(C)n1c(-c2cccs2)nc2ccccc21,32.3% (active)
18,Cc1cc(C)n(-c2nc(O)cc(=O)[nH]2)n1,-2.32%
19,CSc1ccc(CN2C(=O)NC3(CCCCCC3)C2=O)cc1,6.55%
20,CCCCn1c(SCc2ncc(-c3ccccc3)o2)nc2cc(S(N)(=O)=O)ccc21,-3.35%
21,O=C(Nc1nnc(C2=COCCO2)o1)c1ccc([N+](=O)[O-])s1,-5.53%
22,CCCc1cc(=O)n2[nH]c(SCc3ccccc3)nc2n1,-0.14%
23,O=C(NCC1CC1)c1onc(CSc2ccccc2)c1C(=O)NCC1CC1,3.54%

row,Compound,inhibition
1,O=C(Nc1ccccc1)c1ccccc1NC(=O)C(F)(F)F,-0.1%
2,Cc1nc2ccc(NC(=O)N3CCC(c4ccccc4)C3)cc2nc1C (stereo unspecified),72.4% (active)
3,Cc1nc2ccccc2cc1O,116% (active)
4,Cc1cc(C)c(-c2c(O)c3ccccc3n(C)c2=O)c(C)c1,62.7% (active)
5,CCOC(=O)c1cnc(COc2ccccc2Cl)[nH]c1=O,3.61%
6,COc1ccc(S(=O)(=O)N(C)C[C@H]2Oc3c(NC(=O)Nc4ccc5c(c4)OCO5)cccc3C(=O)N([C@H](C)CO)C[C@@H]2C)cc1,112% (active)
7,O=S1(=O)CCOC[C@H](Cc2ccccc2)N1Cc1ccccc1Br,-3.56%
8,Cc1nn(-c2ccccc2)c2c1C(c1cccc([N+](=O)[O-])c1)N(c1ccccc1)C(=O)N2 (stereo unspecified),-3.95%
9,CC[C@]12c3[nH]c4cc(CCC(=O)N(C)C)ccc4c3CCN1C(=O)[C@@H](CC(=O)NCC13CC4CC(CC(C4)C1)C3)C[C@@H]2C(=O)N1CCN(C(=O)C2CC2)CC1,0.95%
10,O=C(Oc1ccccc1)Oc1ccc2c(c1)oc(=O)c1ccccc12,8.31%
11,COc1cccc2cc(C(=O)N(C)C)c(=O)oc12,-1.37%
12,O=C(NCc1ccco1)c1cccc(-c2ccc3nncn3c2)c1,-0.68%
13,Cc1ncoc1C(=O)N1CCCC(C(=O)c2ccc3c4c(cccc24)CC3)C1 (stereo unspecified),17.8%
14,CCOC1CS(=O)(=O)CC1OCC (stereo unspecified),-0.21%
15,COC(=O)c1ccccc1NC(=O)CSc1ccccn1,1.02%
16,O=C(N=C1SC2CS(=O)(=O)CC2N1c1cc(Cl)ccc1Cl)C1CC1 (stereo unspecified),0.93%
17,S=c1[nH]cc(-c2ccc(Cl)cc2)n1-c1ccccc1,-0.17%
18,O=c1[nH]oc(O)c1-c1ncc(C(F)(F)F)cc1Cl,0.86%
19,O=C(NCc1cccc(Cl)c1)C1CCC(=O)N(C2CC2)C1 (stereo unspecified),1.48%
20,O=C(CN1CCC(O)(c2cccc(C(F)(F)F)c2)CC1)NCCc1ccccc1,-2.53%
21,C[C@H](NC(=O)c1ccccc1Cl)C(=O)OCCOc1cccc(Cl)c1,4.6%
22,O=C(NCc1cccnc1)c1cc(C2CCCN(C(=O)C3CCCCC3)C2)on1 (stereo unspecified),1.09%
